A short description of experiment [1]: resazurin metabolic signal in HepG2 cells – cell-based, resazurin fluorescence, 24 h, PK04 Diversity Set, profiling panel (AID 1172). The note with it: HepG2 viability, higher = more signal. For orientation: Alamar Blue is a resazurin reagent that responds to reducing activity.
Experiment [2] in a line: budding yeast growth changes without added modifier – OD600, strain BY4716, 24 h, basal condition, primary screen (AID 1173). The note with it: S. cerevisiae BY4716 growth, OD600, 24 h; higher = more signal, called active from +8 up or from −8 down.
The nature of experiment [3]: viability profiling in MM1S myeloma cells – cell-based, resazurin fluorescence, basal, 24 h, PK04 Diversity Set, profiling panel (AID 1174).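 Also: MM1S multiple myeloma cell line.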 The note with it: higher = more signal, called active from +8 up or from −8 down.
Experiment [4] deals with Dihydroorotate dehydrogenase (quinone), mitochondrial (Plasmodium falciparum (isolate 3D7)) (UniProt Q08210). The experiment in a line: inhibition of P. falciparum DHODH – biochemical, C-terminal His tag, absorbance 600 nm, primary screen (AID 1175).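 Also: recombinant parasite enzyme with a five histidine tag at its C terminus.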 The note with it: PfDHODH enzyme, DCIP absorbance 600 nm; higher = more signal, called active from +8 up or from −8 down.
Chain of Dihydroorotate dehydrogenase (quinone), mitochondrial (Plasmodium falciparum (isolate 3D7)) (Q08210 whole entry, looked up): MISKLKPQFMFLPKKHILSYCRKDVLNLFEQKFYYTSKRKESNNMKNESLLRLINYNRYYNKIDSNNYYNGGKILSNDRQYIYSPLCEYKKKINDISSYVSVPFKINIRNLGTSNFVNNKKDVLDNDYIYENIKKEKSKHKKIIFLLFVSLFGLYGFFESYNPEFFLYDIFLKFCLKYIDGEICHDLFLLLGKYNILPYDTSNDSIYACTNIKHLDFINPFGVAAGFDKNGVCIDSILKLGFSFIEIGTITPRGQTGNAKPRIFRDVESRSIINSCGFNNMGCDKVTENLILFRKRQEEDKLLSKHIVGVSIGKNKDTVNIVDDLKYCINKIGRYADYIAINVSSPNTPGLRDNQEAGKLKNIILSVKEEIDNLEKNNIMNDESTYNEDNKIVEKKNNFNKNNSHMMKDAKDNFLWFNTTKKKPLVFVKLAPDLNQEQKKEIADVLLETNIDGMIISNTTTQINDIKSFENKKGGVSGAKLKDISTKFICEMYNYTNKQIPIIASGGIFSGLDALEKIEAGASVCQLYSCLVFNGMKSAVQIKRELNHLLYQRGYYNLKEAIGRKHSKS
Experiment [5] is described as follows: inhibition of PAO1 biofilm formation – strain PAO1, LB-PBS medium, absorbance 600 nm, primary screen (AID 1176). The note with it: P. aeruginosa PAO1 growth/biofilm, A600, 12 h; higher = more signal.
Experiment [6] is described as follows: growth modulation of vineyard yeast isolate – strain RM11-1a, OD600, basal, 24 h, primary screen (AID 1177).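 Also: cultures grown under basal conditions with no added stressor.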 The note with it: S. cerevisiae RM11-1a growth, OD600, 24 h; higher = more signal, called active from +8 up or from −8 down.
The nature of experiment [7]: growth of efflux-deficient E. coli DRC39 – strain DRC39, OD650, 24 h, E. coli filamentation inducers, primary screen (AID 1178).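 Also: growth measured as culture turbidity by optical density at 650 nm.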 The note with it: E. coli DRC39 acrAB, higher = more signal, called active from +8 up or from −8 down.
The nature of experiment [8]: growth of efflux-deficient E. coli DRC39 – strain DRC39, OD650, 48 h, E. coli filamentation inducers, primary screen (AID 1179).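 Also: screen aims at cell division blockers that make cells filament.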 The note with it: E. coli DRC39 delta-acrAB growth, higher = more signal, called active from +8 up or from −8 down.
Experiment [9] in a line: viability profiling in RPMI8226 myeloma cells – cell-based, resazurin fluorescence, basal, 24 h, PK04 Diversity Set, profiling panel (AID 1180).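 Also: RPMI8826 multiple myeloma cell line at 5000 cells per well.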 The settings on record: higher = more signal.
Experiment [10] concerns the target E3 ubiquitin-protein ligase XIAP (Homo sapiens) (UniProt P98170). Nature of the experiment: small molecules binding XIAP protein – biophysical, small-molecule microarray, fluorescence 635 nm, primary screen (AID 1181).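 Also: score merges 667 nm emission and signal to noise over triplicate slides.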 The note with it: higher = more signal.
For experiment [11], the system named is XIP peptide (Xip251-270) binding. Nature of the experiment: XIP fragment 251-270 binding compounds – biochemical, small-molecule microarray, fluorescence 635/667 nm, 0.1 µg/mL protein, primary screen (AID 1182). The note with it: fluorescent protein binding, 635 nm, higher = more signal, called active from +8 up or from −8 down.
For another experiment, the system named is XIP peptide (Xip251-270). The experiment in a line: compounds binding XIP fragment 251-270 – biochemical, small-molecule microarray, fluorescence 635/667 nm, 0.5 µg/mL protein, primary screen (AID 1183). The settings on record: fluorescence 635 nm, higher = more signal.
Experiment [12] is described as follows: blood-stage malaria parasite viability loss – strain 3D7, DAPI fluorescence, 100 nL, primary screen (AID 1184).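 Also: parasites grown inside human red blood cells in medium with human serum.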 The settings on record: P. falciparum 3D7 growth, 3 d, higher = more signal.
The target of experiment [13] is Homeobox protein Hox-A13 (Mus musculus) (UniProt Q62424). Nature of the experiment: disruptors of Hoxa13 oligonucleotide interaction – biochemical, fluorescence polarization, labeled oligonucleotide, primary screen (AID 1185). The settings on record: Hoxa13:DNA binding, 15 min, higher = more signal, called active from +8 up or from −8 down.
Chain of Homeobox protein Hox-A13 (Mus musculus) (Q62424 whole entry, looked up): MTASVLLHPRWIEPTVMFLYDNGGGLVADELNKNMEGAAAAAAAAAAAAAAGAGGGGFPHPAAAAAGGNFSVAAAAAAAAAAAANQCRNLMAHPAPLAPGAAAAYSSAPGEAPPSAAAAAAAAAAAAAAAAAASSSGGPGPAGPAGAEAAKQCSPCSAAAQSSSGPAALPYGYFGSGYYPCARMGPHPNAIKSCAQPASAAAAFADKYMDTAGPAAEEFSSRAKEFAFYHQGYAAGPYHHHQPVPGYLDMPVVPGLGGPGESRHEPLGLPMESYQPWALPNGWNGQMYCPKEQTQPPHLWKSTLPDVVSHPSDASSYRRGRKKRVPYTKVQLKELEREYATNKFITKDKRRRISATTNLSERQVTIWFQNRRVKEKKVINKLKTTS
Experiment [14] can be described thus: blockers of DNA damage checkpoint Chk1 activation – imaging, HeLa, hydroxyurea, phospho-Chk1 antibody, percent positive cells, primary screen (AID 1186). The note with it: hydroxyurea-induced phospho-Chk1 immunofluorescence imaging, higher = more signal.
Experiment [15] is described as follows: blockers of DNA damage checkpoint Chk1 activation – imaging, HeLa, hydroxyurea, phospho-Chk1 nuclear intensity, primary screen (AID 1187). The settings on record: hydroxyurea-induced phospho-Chk1 immunofluorescence imaging, higher = more signal.

Each structure is given as a SMILES string. The source made the active and inactive calls. Unless noted, no rule for the calls is given here.

Chain of E3 ubiquitin-protein ligase XIAP (Homo sapiens) (P98170 whole entry, looked up, the tested form may be a part): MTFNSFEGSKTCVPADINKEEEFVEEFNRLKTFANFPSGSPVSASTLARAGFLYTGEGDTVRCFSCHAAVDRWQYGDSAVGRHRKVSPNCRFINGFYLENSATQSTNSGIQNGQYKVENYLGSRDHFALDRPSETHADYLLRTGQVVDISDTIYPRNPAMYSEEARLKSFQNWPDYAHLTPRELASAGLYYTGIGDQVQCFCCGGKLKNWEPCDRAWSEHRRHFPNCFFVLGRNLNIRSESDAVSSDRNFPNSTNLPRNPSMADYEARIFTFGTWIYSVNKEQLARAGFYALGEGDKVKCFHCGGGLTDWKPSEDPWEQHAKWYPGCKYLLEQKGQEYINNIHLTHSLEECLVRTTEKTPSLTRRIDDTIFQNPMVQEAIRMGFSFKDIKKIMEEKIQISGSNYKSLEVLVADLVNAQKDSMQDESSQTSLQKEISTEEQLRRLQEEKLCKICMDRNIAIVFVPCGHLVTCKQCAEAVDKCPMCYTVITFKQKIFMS

Turning to `COc1ccc([Si](C)(C)[C@H]2[C@H](CCn3cc([C@H](O)c4ccccc4)nn3)O[C@@]3(C(=O)N(Cc4cccc(N5C(=O)c6cccc7cccc5c67)c4)c4ccccc43)[C@@H]2C)cc1`, the z-score in [1] is -0.717; in experiment [2], 0.807 (inactive); in experiment [3], -1.98 (inactive); in experiment [5], 1.42 (inactive); in experiment [6], 0.378 (inactive); in [7], -0.0889 (inactive). The z-score in experiment [8] is -0.216 (inactive); in experiment [9] it was -1.47; in experiment [12] it was -0.989; in experiment [13] it was -2.01 (inactive); in experiment [14], 0.169 (inactive); in [15] it was -0.656 (inactive). Further, the composite z-score was 0.0064 (inactive) in [4], -0.0516 in experiment [10], 0.75 (inactive) in [11] and 0.141 in the experiment on XIP peptide (Xip251-270).

As to `CO[C@H]1O[C@H](CO)[C@@H](OC(=O)c2ccc(Br)cc2)[C@@H]2OC(=O)[C@@H](Cc3ccc4ccccc4c3)C/C=C/C[C@H](Cc3ccc4ccccc4c3)C(=O)O[C@@H]12`, the z-score in experiment [1] was -0.213; in [2], -1.23 (inactive); in experiment [3] it was -0.612 (inactive); in [5] it was -0.649 (inactive); in [6], -1.34 (inactive); in experiment [7] it was 0.738 (inactive). For the same compound, the z-score was 1.03 (inactive) in experiment [8]; 0.402 in [9]; -0.0936 in [12]; -5.67 (inactive) in experiment [13]; -0.555 (inactive) in experiment [14]; -0.449 (inactive) in experiment [15]. Also, the composite z-score in experiment [4] is -1.92 (inactive); in experiment [10], 0.0848; in [11], 1.08 (inactive); with XIP peptide (Xip251-270), 0.266.

Regarding `CC(C)C(=C=CC[C@@H](O)c1ccccc1OCCO)C[C@@H](O)COCc1ccccc1`, the z-score in experiment [1] was 0.669; in experiment [2], -15.5 (active); in [3], 0.304 (inactive); in experiment [5], 0.354 (inactive); in experiment [6] it was -4.06 (inactive); in experiment [7] it was 2.28 (inactive). Besides, the z-score in [8] was 1.51 (inactive); in [9], 0.424; in experiment [12], -1.47; in experiment [13], -4.7 (inactive); in [14], -0.476 (inactive); in experiment [15] it was 1.12 (inactive). The composite z-score is -5.41 (inactive) in [4], 0.109 in experiment [10], 0.493 (inactive) in [11] and 0.401 with XIP peptide (Xip251-270).

`COc1cc2c(cc1OC)CN(C(=O)[C@@H]1[C@H]3C(=O)O[C@H](c4ccccc4)[C@H](c4ccccc4)N3[C@H](c3ccccc3OCCO)[C@@]13C(=O)Nc1ccc(C#CC4(O)CCCCCC4)cc13)CC2`: the z-score was 0.529 in experiment [1]; 0.882 (inactive) in [2]; -2.17 (inactive) in [3]; 2.03 (inactive) in experiment [5]; 3.23 (inactive) in experiment [6]; -0.236 (inactive) in experiment [7]. Besides, the z-score was 1.01 (inactive) in experiment [8]; 0.284 in experiment [9]; -1.67 in [12]; 2.22 (inactive) in [13]; -0.517 (inactive) in experiment [14]; -0.522 (inactive) in [15]. The composite z-score in experiment [4] is 0.44 (inactive); in [10], -0.11; in experiment [11] it was 0.863 (inactive); in the experiment with XIP peptide (Xip251-270) it was 0.822.

Regarding `[N-]=[N+]=NCc1ccccc1C[C@@]1(C(=O)N2CCCCC2)N=C(c2ccc(OCCCO)cc2)O[C@@H]1c1ccccc1N=[N+]=[N-]`, the z-score in experiment [1] is 0.226; in experiment [2], 0.146 (inactive); in experiment [3] it was -0.964 (inactive); in [5] it was 0.509 (inactive); in [6], 1.41 (inactive); in experiment [7], 0.878 (inactive). Also, the z-score in experiment [8] is -0.0021 (inactive); in [9], -0.892; in experiment [12], -2.24; in experiment [13], -1.84 (inactive); in experiment [14] it was -0.298 (inactive); in experiment [15], 0.246 (inactive). In addition, the composite z-score in [4] was 0.42 (inactive); in experiment [10] it was 0.0694; in experiment [11], 1.25 (inactive); in the experiment on XIP peptide (Xip251-270), 0.386.

As for `C=CC[C@]12N=C(c3ccc(OCCCO)cc3)O[C@H]1c1ccccc1N(C)C2=O`, the z-score was -0.782 in experiment [1]; -1.62 (inactive) in [2]; -1.54 (inactive) in experiment [3]; 0.345 (inactive) in experiment [5]; 1.27 (inactive) in experiment [6]; 0.105 (inactive) in [7]. In addition, the z-score in experiment [8] was -0.487 (inactive); in experiment [9], -1.28; in experiment [12], -2.33; in experiment [13], -4.31 (inactive); in experiment [14] it was -0.0503 (inactive); in experiment [15], -0.394 (inactive). Further, the composite z-score in experiment [4] is 0.582 (inactive); in experiment [10] it was -0.031; in [11], 2.91 (inactive); in the experiment on XIP peptide (Xip251-270), 0.842.

`CN(C)CCCN1C(=O)[C@@]2(c3ccc([N+](=O)[O-])cc3)CC(=O)N(CC34CC5CC(CC(C5)C3)C4)[C@@H]2c2ccc(CO)cc21`: the z-score is -0.349 in [1]; 0.24 (inactive) in experiment [2]; -0.752 (inactive) in [3]; -0.121 (inactive) in experiment [5]; 0.536 (inactive) in experiment [6]; 0.384 (inactive) in experiment [7]. Moreover, the z-score in experiment [8] was 0.567 (inactive); in experiment [9], -0.959; in experiment [12] it was -0.428; in experiment [13] it was -2.47 (inactive); in experiment [14] it was -0.411 (inactive); in experiment [15], -0.112 (inactive). The composite z-score in experiment [4] is -7.42 (inactive); in [10], -0.02; in experiment [11] it was -0.0347 (inactive); in the experiment with XIP peptide (Xip251-270) it was 0.35.

With `C[C@]1(C(=O)NCCN2CCOCC2)c2ccccc2C(=O)N(Cc2ccc(OC(F)(F)F)cc2)[C@H]1c1ccc(CO)cc1`, the z-score in experiment [1] is 0.209; in [2] it was -0.427 (inactive); in [3] it was -0.191 (inactive); in experiment [5], 0.0435 (inactive); in experiment [6], -0.393 (inactive); in experiment [7], 0.815 (inactive). The z-score was 0.121 (inactive) in [8]; 0.206 in [9]; -1.08 in [12]; -4.78 (inactive) in [13]; -0.198 (inactive) in experiment [14]; -0.0723 (inactive) in experiment [15]. Moreover, the composite z-score in experiment [4] is -0.277 (inactive); in experiment [10], -0.0663; in experiment [11], -0.0513 (inactive); in the experiment on XIP peptide (Xip251-270), 0.466.

As for `O=C1NC(=O)C2C1C=CC(C(O)c1ccc3c(c1)OCO3)N2Nc1ccccn1` (centres undefined), the z-score is -0.861 in [1]; -0.117 (inactive) in experiment [2]; -0.854 (inactive) in experiment [3]; 1.89 (inactive) in experiment [5]; -0.86 (inactive) in [6]; 0.812 (inactive) in experiment [7]. Besides, the z-score in [8] is 1.3 (inactive); in experiment [9], -0.431; in [12] it was 0.453; in [13], -1.69 (inactive); in experiment [14], 0.095 (inactive); in [15], 0.14 (inactive). Besides, the composite z-score was 0.315 (inactive) in experiment [4], 0.0185 in experiment [10], 0.307 (inactive) in experiment [11] and 0.247 in the experiment with XIP peptide (Xip251-270).
